# Results: ChEMBL document CHEMBL3988442, “University of Dundee, Small-Polar-MMV Screening Library” (2021)
# For some assays here: Entries with a potency or affinity are not part of this list.
# Experiments:
# Set-up in all cases: scale not given: direction of the effect not stated beside the values
# [1] = biological target: Protein translocase subunit SecA (Escherichia coli (strain K12)) (UniProt P10408); test: Assay to Identify E. coli SecA ATPase Inhibitors; assay type: functional; conditions: 30 µM
# [2] = biological target: T1, Ubiquitin-activating enzyme e1, putative (Leishmania donovani (strain BPK282A1)) (UniProt E9BSI1); test: Leishmania donovani Ubiquitin Activating Enzyme (LdE1); assay type: functional; conditions: 30 µM
# T1 sequence (whole entry): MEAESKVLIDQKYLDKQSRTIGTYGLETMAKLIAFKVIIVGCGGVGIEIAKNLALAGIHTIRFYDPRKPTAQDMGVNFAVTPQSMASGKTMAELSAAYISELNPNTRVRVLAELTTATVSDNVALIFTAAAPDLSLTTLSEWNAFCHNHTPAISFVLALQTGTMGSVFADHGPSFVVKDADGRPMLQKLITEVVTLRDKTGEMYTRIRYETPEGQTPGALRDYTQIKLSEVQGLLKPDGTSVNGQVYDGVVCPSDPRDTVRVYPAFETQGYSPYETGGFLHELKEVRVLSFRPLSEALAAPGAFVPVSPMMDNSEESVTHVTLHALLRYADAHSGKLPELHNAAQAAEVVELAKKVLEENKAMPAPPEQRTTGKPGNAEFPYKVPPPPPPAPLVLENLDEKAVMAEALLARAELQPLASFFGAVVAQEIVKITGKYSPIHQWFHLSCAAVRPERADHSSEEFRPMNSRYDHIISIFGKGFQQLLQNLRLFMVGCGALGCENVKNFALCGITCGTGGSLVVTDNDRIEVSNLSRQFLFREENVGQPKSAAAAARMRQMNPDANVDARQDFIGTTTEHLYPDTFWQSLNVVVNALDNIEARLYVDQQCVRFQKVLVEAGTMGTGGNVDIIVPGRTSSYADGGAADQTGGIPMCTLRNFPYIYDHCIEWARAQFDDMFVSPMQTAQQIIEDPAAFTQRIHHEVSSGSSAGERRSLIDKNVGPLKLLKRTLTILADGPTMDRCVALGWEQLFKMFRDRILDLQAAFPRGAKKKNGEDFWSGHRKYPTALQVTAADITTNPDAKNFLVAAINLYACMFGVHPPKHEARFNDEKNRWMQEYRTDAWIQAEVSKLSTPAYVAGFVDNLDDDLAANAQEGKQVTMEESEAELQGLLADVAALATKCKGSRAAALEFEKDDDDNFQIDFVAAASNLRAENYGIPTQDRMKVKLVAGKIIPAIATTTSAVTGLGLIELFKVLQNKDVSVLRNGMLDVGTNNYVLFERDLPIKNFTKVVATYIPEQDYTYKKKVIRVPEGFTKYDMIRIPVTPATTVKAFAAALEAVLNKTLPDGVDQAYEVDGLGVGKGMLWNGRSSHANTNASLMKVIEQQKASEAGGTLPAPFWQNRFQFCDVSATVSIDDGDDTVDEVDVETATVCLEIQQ
# [3] = biological target: AMP-activated protein kinase, AMPK (Homo sapiens) (UniProt P54646+O43741+P54619+Q9UGJ0+Q9Y478+Q13131+Q9UGI9); test: AMP-dependent Kinase enzyme assay. An in vitro enzyme assay that detects ADP turnover that is directly proportional to AMPK activity. This uses naive AMPK that is activated during the assay with MK-8722; assay type: functional; conditions: 30 µM
# [4] = biological target: Sialic acid-binding Ig-like lectin 9 (Homo sapiens) (UniProt Q9Y336); test: Hs-Siglec9 ALPHAscreen SOP 20170721; conditions: 10 µM
# Trypanosoma cruzi = test: Trypanosoma cruzi phosphomannomutase and mannose-1-phosphate guanylyltransferase assay; assay type: functional; conditions: 10 µM
# [5] = biological target: T2, Arginase-2, mitochondrial (Homo sapiens) (UniProt P78540); test: in vitro enzyme assay to detect the production of urea directly proportional to the activity of Arginase II; assay type: functional; conditions: 33.3 µM; further: in the data most compounds retested in dose-response had high values
# T2 sequence (whole entry): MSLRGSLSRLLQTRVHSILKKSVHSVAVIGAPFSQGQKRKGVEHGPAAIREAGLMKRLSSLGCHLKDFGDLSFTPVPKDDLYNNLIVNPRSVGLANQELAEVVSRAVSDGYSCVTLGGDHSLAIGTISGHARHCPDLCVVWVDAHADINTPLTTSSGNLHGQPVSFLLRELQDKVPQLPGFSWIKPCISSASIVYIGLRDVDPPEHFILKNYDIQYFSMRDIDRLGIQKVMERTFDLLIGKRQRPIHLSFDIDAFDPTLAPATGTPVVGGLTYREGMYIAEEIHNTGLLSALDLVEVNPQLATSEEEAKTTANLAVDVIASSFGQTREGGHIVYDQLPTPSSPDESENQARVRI
# [6] = biological target: T3, Proteasome subunit beta (Trypanosoma cruzi) (UniProt O96673); test: Trypanosoma cruzi proteasome chymotrypsin-like activity (TcProtChymo) assay.; further: in the data most compounds retested in dose-response had high values; assay type: functional; conditions: 9.37 µM
# T3 sequence (whole entry): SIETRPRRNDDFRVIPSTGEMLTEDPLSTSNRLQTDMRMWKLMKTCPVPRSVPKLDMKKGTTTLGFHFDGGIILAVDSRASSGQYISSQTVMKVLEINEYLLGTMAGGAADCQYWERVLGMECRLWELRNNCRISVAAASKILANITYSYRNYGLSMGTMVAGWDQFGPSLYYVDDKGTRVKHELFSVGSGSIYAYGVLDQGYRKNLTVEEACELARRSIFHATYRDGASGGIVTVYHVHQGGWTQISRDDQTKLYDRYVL
# Homo sapiens = species: Homo sapiens; test: To identify inhibition of the IFN signalling (Jak-Stat) pathway via expression of an eGFP reporter gene under the control of an IFN-stimulated response element (ISRE) containing MxA promoter.; assay type: functional; conditions: 30 µM
# [7] = biological target: T4, Tyrosyl-tRNA synthetase, putative (Trypanosoma cruzi (strain CL Brener)) (UniProt Q4DSP6); test: Trypanosoma cruzi tyrosyl tRNA synthetase (TcYRS) _High Tyrosine SOP; assay type: functional; conditions: 30 µM; further: in the data most compounds retested in dose-response had high values
# T4 sequence (whole entry): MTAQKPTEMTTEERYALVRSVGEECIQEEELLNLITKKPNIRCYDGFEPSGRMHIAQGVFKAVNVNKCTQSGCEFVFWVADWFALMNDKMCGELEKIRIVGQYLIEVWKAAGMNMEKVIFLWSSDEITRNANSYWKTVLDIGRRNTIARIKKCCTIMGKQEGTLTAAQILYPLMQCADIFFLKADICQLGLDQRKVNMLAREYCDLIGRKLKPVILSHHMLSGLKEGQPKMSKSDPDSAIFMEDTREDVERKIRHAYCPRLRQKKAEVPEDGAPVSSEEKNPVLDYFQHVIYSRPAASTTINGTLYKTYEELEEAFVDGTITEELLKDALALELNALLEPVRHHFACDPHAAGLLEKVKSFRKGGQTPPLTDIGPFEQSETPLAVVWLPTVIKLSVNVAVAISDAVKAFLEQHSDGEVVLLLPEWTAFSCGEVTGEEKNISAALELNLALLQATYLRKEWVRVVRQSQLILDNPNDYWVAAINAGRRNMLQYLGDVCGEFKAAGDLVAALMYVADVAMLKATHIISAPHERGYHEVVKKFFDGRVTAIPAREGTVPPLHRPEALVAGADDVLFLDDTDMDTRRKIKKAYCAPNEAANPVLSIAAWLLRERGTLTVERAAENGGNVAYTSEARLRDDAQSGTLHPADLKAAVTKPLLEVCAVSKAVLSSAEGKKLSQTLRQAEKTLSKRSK
# [8] = biological target: T4, Tyrosyl-tRNA synthetase, putative (Trypanosoma cruzi (strain CL Brener)); test: Trypanosoma cruzi tyrosyl tRNA synthetase (TcYRS) SOP; assay type: functional; conditions: 30 µM
# [9] = biological target: Chromo domain-containing protein 1 (Saccharomyces cerevisiae (strain ATCC 204508 / S288c) (Baker's yeast)) (UniProt P32657); test: ScCHD-1 Enzyme Inhibition Assay; assay type: functional; conditions: 30 µM; further: in the data most compounds retested in dose-response had high values
# Chromo domain-containing protein 1 (Saccharomyces cerevisiae (strain ATCC 204508 / S288c) (Baker's yeast)), sequence (P32657 whole entry, the tested form may be a part): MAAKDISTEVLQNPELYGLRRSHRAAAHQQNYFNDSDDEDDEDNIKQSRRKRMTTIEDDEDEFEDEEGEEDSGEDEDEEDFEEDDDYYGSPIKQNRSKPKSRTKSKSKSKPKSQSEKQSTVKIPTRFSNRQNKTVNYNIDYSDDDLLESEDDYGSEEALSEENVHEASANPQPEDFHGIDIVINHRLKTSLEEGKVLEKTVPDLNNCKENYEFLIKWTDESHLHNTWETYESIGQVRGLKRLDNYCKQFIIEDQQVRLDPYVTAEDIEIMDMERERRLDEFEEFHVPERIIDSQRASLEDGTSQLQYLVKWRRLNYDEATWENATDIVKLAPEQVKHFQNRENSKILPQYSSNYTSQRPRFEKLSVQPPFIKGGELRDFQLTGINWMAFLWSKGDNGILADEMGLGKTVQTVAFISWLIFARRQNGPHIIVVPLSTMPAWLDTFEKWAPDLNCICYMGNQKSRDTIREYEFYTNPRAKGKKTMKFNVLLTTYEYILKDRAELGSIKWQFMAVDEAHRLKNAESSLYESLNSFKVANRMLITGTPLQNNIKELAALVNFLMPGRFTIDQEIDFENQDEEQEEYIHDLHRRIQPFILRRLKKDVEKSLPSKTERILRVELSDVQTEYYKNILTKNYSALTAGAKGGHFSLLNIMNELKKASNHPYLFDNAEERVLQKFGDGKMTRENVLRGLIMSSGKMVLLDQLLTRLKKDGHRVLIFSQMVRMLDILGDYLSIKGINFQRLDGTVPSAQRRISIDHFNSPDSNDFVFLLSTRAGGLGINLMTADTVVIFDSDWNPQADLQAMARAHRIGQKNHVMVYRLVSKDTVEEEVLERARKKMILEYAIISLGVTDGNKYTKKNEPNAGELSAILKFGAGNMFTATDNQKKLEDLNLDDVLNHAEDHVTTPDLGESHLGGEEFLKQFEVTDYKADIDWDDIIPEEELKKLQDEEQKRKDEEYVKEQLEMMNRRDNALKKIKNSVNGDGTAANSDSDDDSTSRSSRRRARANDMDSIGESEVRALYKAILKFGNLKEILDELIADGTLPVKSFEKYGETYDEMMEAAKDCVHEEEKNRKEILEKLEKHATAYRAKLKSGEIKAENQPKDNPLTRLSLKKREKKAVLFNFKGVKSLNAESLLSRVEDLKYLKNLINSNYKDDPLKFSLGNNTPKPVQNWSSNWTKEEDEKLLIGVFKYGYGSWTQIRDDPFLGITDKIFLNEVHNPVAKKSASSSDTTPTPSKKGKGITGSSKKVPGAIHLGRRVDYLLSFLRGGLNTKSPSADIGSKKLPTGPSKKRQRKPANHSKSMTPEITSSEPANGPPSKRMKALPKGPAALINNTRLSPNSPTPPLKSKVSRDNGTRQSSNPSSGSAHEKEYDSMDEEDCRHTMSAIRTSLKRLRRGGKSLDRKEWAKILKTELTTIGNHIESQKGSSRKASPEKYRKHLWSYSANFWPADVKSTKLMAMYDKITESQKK
# Sialic acid-binding Ig-like lectin 9 (Homo sapiens), sequence (Q9Y336 whole entry): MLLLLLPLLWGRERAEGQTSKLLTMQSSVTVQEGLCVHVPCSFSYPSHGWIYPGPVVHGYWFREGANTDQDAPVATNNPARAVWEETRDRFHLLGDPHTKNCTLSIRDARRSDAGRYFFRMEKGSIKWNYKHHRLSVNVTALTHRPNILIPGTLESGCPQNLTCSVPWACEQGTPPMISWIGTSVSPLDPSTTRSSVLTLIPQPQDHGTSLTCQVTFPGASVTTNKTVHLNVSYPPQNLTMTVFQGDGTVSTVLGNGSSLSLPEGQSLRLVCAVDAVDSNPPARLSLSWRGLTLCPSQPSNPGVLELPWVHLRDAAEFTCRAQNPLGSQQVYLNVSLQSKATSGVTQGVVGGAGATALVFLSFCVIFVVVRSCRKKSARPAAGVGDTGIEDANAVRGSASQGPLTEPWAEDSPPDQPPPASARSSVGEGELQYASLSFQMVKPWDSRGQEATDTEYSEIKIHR
# Protein translocase subunit SecA (Escherichia coli (strain K12)), sequence (P10408 whole entry): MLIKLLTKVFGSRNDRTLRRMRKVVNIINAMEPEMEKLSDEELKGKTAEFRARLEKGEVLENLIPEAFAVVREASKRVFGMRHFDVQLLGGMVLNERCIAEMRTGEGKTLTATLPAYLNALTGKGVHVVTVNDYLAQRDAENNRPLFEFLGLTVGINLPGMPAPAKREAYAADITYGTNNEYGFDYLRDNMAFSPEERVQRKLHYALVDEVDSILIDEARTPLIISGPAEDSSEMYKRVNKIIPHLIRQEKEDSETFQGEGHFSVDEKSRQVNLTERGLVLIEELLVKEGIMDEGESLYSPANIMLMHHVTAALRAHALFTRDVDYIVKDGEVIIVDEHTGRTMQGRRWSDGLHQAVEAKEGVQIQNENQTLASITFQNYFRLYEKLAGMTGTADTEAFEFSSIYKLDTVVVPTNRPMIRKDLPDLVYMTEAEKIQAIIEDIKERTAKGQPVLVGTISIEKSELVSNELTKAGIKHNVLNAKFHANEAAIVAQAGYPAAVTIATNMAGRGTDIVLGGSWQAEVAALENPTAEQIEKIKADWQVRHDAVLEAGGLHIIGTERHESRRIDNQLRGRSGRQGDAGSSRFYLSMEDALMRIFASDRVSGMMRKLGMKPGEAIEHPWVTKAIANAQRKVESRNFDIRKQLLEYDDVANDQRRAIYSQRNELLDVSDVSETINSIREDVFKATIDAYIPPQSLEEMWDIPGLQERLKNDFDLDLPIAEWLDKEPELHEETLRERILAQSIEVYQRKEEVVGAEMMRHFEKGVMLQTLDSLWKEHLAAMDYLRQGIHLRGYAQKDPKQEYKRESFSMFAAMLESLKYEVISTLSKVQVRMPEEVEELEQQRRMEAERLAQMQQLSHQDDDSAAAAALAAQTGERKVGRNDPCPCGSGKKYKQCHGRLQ
SMILES,Percent Effect [1] [%],Percent Effect [2] [%],Percent Effect [3] [%],Percent Effect [4] [%],Percent Effect (Trypanosoma cruzi) [%],Percent Effect [5] [%],Percent Effect [6] [%],Percent Effect (Homo sapiens) [%],Percent Effect [7] [%],Percent Effect [8] [%],Percent Effect [9] [%]
Cn1cnc2c1CCN(Cc1nc(Cc3ccccc3)no1)C2,-2.4,-7.89,-7.72,-0.869,3.27,4.68,-0.931,1.02,11.3,6.17,3.08
CC(=O)NCCc1ccc(S(=O)(=O)N(CC(C)C)C(C)C)s1,3,4.17,30.7,4.43,-6.9,-0.883,18.2,16.9,-2.1,-5.13,106
CCC(C)(C)NC(=O)CN(C)C(c1cccc(F)c1)c1ccccn1 (centres undefined),0.66,2.6,9.59,15.1,-3.56,3.56,0.845,36.6,5.83,7.32,-2.33
CCN(CCC(F)(F)F)C(=O)Nc1cccc(N2CCOCC2)c1,-2.27,5.41,-8.53,14.9,2.12,-2.38,5.52,16.4,2.65,7.32,-3.36
CCc1ccc(C(=O)N2CCN(CC(C)O)CC2)o1 (centres undefined),0.315,21.1,-5.4,-6.92,5.08,6.13,16.2,3.74,1.47,19.5,-12.7
COc1ccc(CC(=O)N(C)Cc2nnc3ccccn23)cc1,-4.71,26,2.72,-2.77,3.62,-6.53,17.1,12.6,8.57,25.9,77.9
CN(Cc1nnc(C2CC2)n1C)C1CCN(Cc2ccccc2F)C1 (centres undefined),-3.03,-5.48,-2.94,2.42,2.18,-3.19,10.4,-27.4,0,8.64,-4.72
CCOc1ccccc1OC1CCN(C(=O)c2cc[nH]n2)CC1,-5.63,13.2,8.96,-2.66,-4.13,4.21,12.4,26.7,2.45,7.32,-7.55
COc1cccc2c1OCC(CNC(=O)CSc1nc(N)n[nH]1)C2 (centres undefined),-4.78,0,-3.58,26.8,3.62,-3.23,8.84,4.85,8.6,21,-3.99
O=C(c1ccc(F)cc1)N1C[C@H]2CCC[C@@]2(COCc2ccccn2)C1,-4.13,8.11,-4.94,1.62,2.44,7.96,22,-12.1,3.24,17.9,1.95
CCNc1cc2c(nn1)CCN(C(=O)c1ccnc(N(C)C)c1)C2,-2.5,5.26,-29.5,4.93,9.21,4.98,5.01,-24.9,4.41,4.88,-5.51
Cc1ccc(OCCCNC(=O)NC(C)c2nncn2C)cc1 (centres undefined),-4.22,13,6.68,-5.15,4.41,4.42,8,-0.0367,7.62,18.8,-17.6
Cc1cccc(-c2ccc(C(=O)NCC3CCOC3)c(=O)[nH]2)c1 (centres undefined),-2.02,10.8,-7.21,7.34,-0.472,-4.41,-0.18,12.2,5.42,11.1,-8.03
Cc1nc(NCCc2ccc(Cl)cc2)cc(C(=O)N2CCOCC2)n1,0.862,5.2,-3.84,11.5,3.64,-44.1,9.98,23.7,7.53,16.1,-2.1
CN(Cc1cnn(C)c1)C(=O)NCc1csc(Br)c1,-1.72,16.2,10.9,-2.71,-8.08,2.77,14.7,17.1,-3.96,-1.22,-6.6
COc1cccc(CNC(=O)CN2CCCCC2Cn2cccn2)c1 (centres undefined),-3.05,5.2,2.66,13,4.6,-0.21,2.83,-17,3.81,11.8,-17.2
COCc1noc(C2(c3ccc(F)cc3)CCOCC2)n1,3.24,8.11,7.86,11.7,-7.72,-3.81,11.4,40.2,0.529,-2.44,-5.88
CCc1nc(C2CCCN2Cc2nccn2Cc2ccccc2)no1 (centres undefined),-0.608,0,1.64,13.2,2.25,0.21,9.13,10.5,2.86,2.35,4.26
Cc1cc(F)ccc1OC1(C(=O)O)CCN(Cc2cccnc2N)CC1,-6.33,5.33,-1.53,2.08,-3.02,-0.521,5.93,0.568,6.01,11.1,1.09
